Data published in PubChem BioAssay (NCI).
About 83,000 compounds went through this panel and 20% of them were active in at least one assay; those are over-represented in the sample as a whole.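 Assay: single dose, 48 h. Readout: percent growth (0 = no net growth; negative = cell death). Active: <10.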 A number with no mark means an inactive call. Active and inactive are the calls of the source.

tested on: 786-0 renal; test: NCI-60 one-dose screen, 48 h (100 = growth as untreated, 0 = no growth, -100 = all killed); conditions: 10 µM unless noted

Structure (SMILES) | growth
COc1ccc2c(c1)c(-c1cc(N)n3nc(-c4c[nH]c5ccccc45)cc3n1)cn2C | -84.5% (active)
COc1ccccc1NC(=O)N/N=C/c1c[nH]c2ccccc12 | 14.9%
CC[C@]12C=CCN3CC[C@@]4(c5ccc(OC)cc5N(C)[C@H]4[C@@](O)(C(=O)OC)[C@@H]1OC(=O)CCCC[P+](c1ccc(F)cc1)(c1ccc(F)cc1)c1ccc(F)cc1)[C@@H]32 | 87.1%
Cc1ccc(Cl)cc1NC(=O)Nc1nc2ccc([N+](=O)[O-])cc2s1 | -27.9% (active)
Nc1nnc(CS(=O)(=O)c2ccccc2)s1 | 108%
N#CC1=C(c2cccs2)Nc2c(c(-c3ccccc3)nn2-c2ccccc2)C12C(=O)Nc1ccc(Br)cc12 (stereo unspecified) | -22.7% (active)
N#Cc1ccc(C(=O)CSc2nc3c(c(Nc4ccc(S(N)(=O)=O)cc4)n2)CCC3)cc1 | -22.3% (active)
Cc1cccc(-c2ccccc2Oc2ccc3nnc(Cl)n3n2)c1 | 98.8%
COC(=O)c1cc(C(=O)CBr)n2c1ccc1c3ccccc3ccc12 | 52.1%
O=C(Cn1c(/C=C/c2ccc([N+](=O)[O-])cc2)nc2ccccc2c1=O)Nc1ccccc1 | 47.2%
CC(C)C[C@H](NC(=O)CNC(=O)C[C@H]1O[C@@H]2OC3(C)CC[C@H]4[C@H](C)CC[C@@H]([C@H]1C)[C@@]24O3)B(O)O | 16%
COc1ccccc1/C=C/c1cccc(NC(=S)NCCCCN(C)C)c1 | -55.3% (active)
CCCn1c(NC(=O)c2cccc(C(N)=O)c2)nc2cc(CN3CCCCC3)ccc21 | 9.97% (active)
Fc1cccc(CNc2nc(SCCN3CCOCC3)nc3c2cnn3CC(Cl)c2ccc(Br)cc2)c1 (stereo unspecified) | 20.9%
COc1ccc(NC(=O)Nc2nc3ccc([N+](=O)[O-])cc3s2)cc1 | 35.3%
O=C1c2cccc3c(N4CCN(c5ccccc5)CC4)ccc(c23)C(=O)N1c1cccc(-c2nn(-c3ccccc3)cc2-c2nc3ccccc3s2)c1 | 102%
Clc1ccccc1Nc1nnc(-c2c[nH]c3ccccc23)o1 | 36%
Nc1nnc(-c2cncc(Br)c2)c(-c2c[nH]c3ccc(Br)cc23)n1 | 55.5%
O=C(CSc1nc2ccccc2c(=O)[nH]1)NNC(=O)c1ccccc1Cl | 97.1%
COc1c2c(c(Br)c3c1C(CCc1ccccc1)N(C)CC3)OCO2 (stereo unspecified) | 47.6%
Cn1cc(-c2cc3nc(-c4c[nH]c5ccccc45)cc(N)n3n2)c2ccccc21 | -90.6% (active)
O=C(/C=C1\C(=O)N(Cc2ccccc2)c2ccccc21)c1cc2ccccc2oc1=O | 100%
O=c1ccc(Cn2c(C(F)(F)F)cc3c(Cl)ncnc32)c[nH]1 | 102%
O=C1CC(c2ccc(I)cc2)OC2C=Cc3ccccc3C12 (stereo unspecified) | 99.2%
COC(=O)c1c(C(=O)OC)c2ccc3c4ccccc4ccc3n2c1C(=O)OC | 100%
O=C(N/N=C/c1occc1Br)c1[nH]c2ccc(Br)cc2c1-c1ccccc1 | -76.6% (active)
Cn1cc(-c2cc(N)n3nc(-c4c[nH]c5ccccc45)cc3n2)c2cc(Br)ccc21 | -73.7% (active)
Cc1ccc2c(c1)/C(=C/C(=O)c1cc3ccccc3oc1=O)C(=O)N2 | 74.7%

tested on: COLO 205 colon; test: as above; conditions: 10 µM unless noted

Structure (SMILES) | growth
COc1cc(CNC(=O)C[C@H](C)CCC=C(C)C)ccc1OCc1cn(-c2ccc(Br)cc2)nn1 | 113%
N#CC1=C(c2cccs2)Nc2c(c(-c3ccccc3)nn2-c2ccccc2)C12C(=O)Nc1ccccc12 (stereo unspecified) | 55.9%
N#Cc1c(-c2ccc(F)cc2)nc(SCc2ccc(F)cc2)nc1N1CCNCC1 | -68.8% (active)
COc1cc(NC(=O)CSc2nnc(-c3ccc(-c4nc5ccc(Cl)cc5[nH]4)cc3)o2)cc(OC)c1OC | 74.2%
CN(C)c1nc(NCCNS(=O)(=O)c2ccc(C(=O)/C=C/c3ccc(C(F)(F)F)cc3)cc2)nc(N2CCOCC2)n1 | 16.1%
COc1cc(CNC(=O)C[C@H](C)CCC=C(C)C)ccc1OCc1cn(-c2ccc(Cl)cc2Cl)nn1 | 105%
O=C(N=Nc1c(O)[nH]c2ccc(Cl)cc12)c1ccc2nc(-c3ccc(Cl)cc3)[nH]c2c1 | -17.6% (active)
CC1=C(C(=O)OCc2ccccc2)C(c2ccc(N(C)C)cc2)n2c(nc3ccccc32)N1 (stereo unspecified) | 110%
Cn1cc(-c2cc(N)n3nc(-c4c[nH]c5ccc(F)cc45)cc3n2)c2cc(Br)cnc21 | 119%
CCCCC[C@@H]1C/C=C(\C)[C@@H](O)C(C)(C)C(=O)[C@@H](C)/C=C(\C)[C@@H]2C[C@H](O)C[C@](O)(CC(=O)O1)O2 | 37.6%
COc1ccc2c(c1)c(-c1cc(N)n3nc(-c4c[nH]c5ccccc45)cc3n1)cn2C | -83.9% (active)
COc1ccccc1NC(=O)N/N=C/c1c[nH]c2ccccc12 | 4.3% (active)
CC[C@]12C=CCN3CC[C@@]4(c5ccc(OC)cc5N(C)[C@H]4[C@@](O)(C(=O)OC)[C@@H]1OC(=O)CCCC[P+](c1ccc(F)cc1)(c1ccc(F)cc1)c1ccc(F)cc1)[C@@H]32 | -43.4% (active)
Cc1ccc(Cl)cc1NC(=O)Nc1nc2ccc([N+](=O)[O-])cc2s1 | -87.9% (active)
Nc1nnc(CS(=O)(=O)c2ccccc2)s1 | 117%
N#CC1=C(c2cccs2)Nc2c(c(-c3ccccc3)nn2-c2ccccc2)C12C(=O)Nc1ccc(Br)cc12 (stereo unspecified) | -83% (active)
N#Cc1ccc(C(=O)CSc2nc3c(c(Nc4ccc(S(N)(=O)=O)cc4)n2)CCC3)cc1 | 87.2%
Cc1cccc(-c2ccccc2Oc2ccc3nnc(Cl)n3n2)c1 | 127%
COC(=O)c1cc(C(=O)CBr)n2c1ccc1c3ccccc3ccc12 | 38.7%

Structure (SMILES) | growth
O=C(Cn1c(/C=C/c2ccc([N+](=O)[O-])cc2)nc2ccccc2c1=O)Nc1ccccc1 | 67.2%
CC(C)C[C@H](NC(=O)CNC(=O)C[C@H]1O[C@@H]2OC3(C)CC[C@H]4[C@H](C)CC[C@@H]([C@H]1C)[C@@]24O3)B(O)O | 29.5%
COc1ccccc1/C=C/c1cccc(NC(=S)NCCCCN(C)C)c1 | -68.2% (active)
CCCn1c(NC(=O)c2cccc(C(N)=O)c2)nc2cc(CN3CCCCC3)ccc21 | 88.7%
Fc1cccc(CNc2nc(SCCN3CCOCC3)nc3c2cnn3CC(Cl)c2ccc(Br)cc2)c1 (stereo unspecified) | -9.76% (active)
COc1ccc(NC(=O)Nc2nc3ccc([N+](=O)[O-])cc3s2)cc1 | 67.9%
O=C1c2cccc3c(N4CCN(c5ccccc5)CC4)ccc(c23)C(=O)N1c1cccc(-c2nn(-c3ccccc3)cc2-c2nc3ccccc3s2)c1 | 110%
Clc1ccccc1Nc1nnc(-c2c[nH]c3ccccc23)o1 | -33.6% (active)
Nc1nnc(-c2cncc(Br)c2)c(-c2c[nH]c3ccc(Br)cc23)n1 | 51.3%
O=C(CSc1nc2ccccc2c(=O)[nH]1)NNC(=O)c1ccccc1Cl | 124%
COc1c2c(c(Br)c3c1C(CCc1ccccc1)N(C)CC3)OCO2 (stereo unspecified) | 29.6%
Cn1cc(-c2cc3nc(-c4c[nH]c5ccccc45)cc(N)n3n2)c2ccccc21 | -88.8% (active)
O=C(/C=C1\C(=O)N(Cc2ccccc2)c2ccccc21)c1cc2ccccc2oc1=O | 28.6%
O=c1ccc(Cn2c(C(F)(F)F)cc3c(Cl)ncnc32)c[nH]1 | 62.6%
O=C1CC(c2ccc(I)cc2)OC2C=Cc3ccccc3C12 (stereo unspecified) | 118%
COC(=O)c1c(C(=O)OC)c2ccc3c4ccccc4ccc3n2c1C(=O)OC | 115%
O=C(N/N=C/c1occc1Br)c1[nH]c2ccc(Br)cc2c1-c1ccccc1 | -73.5% (active)
Cn1cc(-c2cc(N)n3nc(-c4c[nH]c5ccccc45)cc3n2)c2cc(Br)ccc21 | -90.1% (active)
Cc1ccc2c(c1)/C(=C/C(=O)c1cc3ccccc3oc1=O)C(=O)N2 | 30.4%
